Test results published in PubChem BioAssay AID1209 (Sanford-Burnham Center for Chemical Genomics, 2008).
In all, about 190,000 compounds went through this assay and about 810 (0.43%) were called active. Cut-off read from the data, not from the text of the source: active = inhibition above about 50%; inactive = the rest. The list comes from a sample in which actives are over-represented; it also holds similar structures and randomly drawn compounds.

Molecular target: Mannose-6-phosphate isomerase (Homo sapiens) (UniProt P34949)
Sequence (P34949 whole entry, looked up): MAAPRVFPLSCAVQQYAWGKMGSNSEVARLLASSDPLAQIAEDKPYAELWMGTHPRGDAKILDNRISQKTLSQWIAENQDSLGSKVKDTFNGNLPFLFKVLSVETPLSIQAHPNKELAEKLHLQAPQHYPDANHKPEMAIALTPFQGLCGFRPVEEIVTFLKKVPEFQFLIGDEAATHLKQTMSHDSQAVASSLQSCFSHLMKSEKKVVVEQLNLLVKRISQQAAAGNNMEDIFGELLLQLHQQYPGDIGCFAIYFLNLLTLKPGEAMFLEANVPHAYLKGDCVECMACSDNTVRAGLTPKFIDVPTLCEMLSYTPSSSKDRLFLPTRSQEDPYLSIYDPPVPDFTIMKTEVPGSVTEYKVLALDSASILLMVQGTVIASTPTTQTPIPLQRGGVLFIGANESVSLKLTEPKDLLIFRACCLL
Test: MPI enzyme activity inhibition – biochemical, fluorescence intensity, coupled assay, primary screen (AID 1209);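 note: plate controls were DMSO vehicle for no effect and wells lacking substrate for full effect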
Details: purified PMI enzyme, at 20 µM, hits give high values

inhibition, inactive:
CCc1c(C)sc(NC(=O)Cn2nc(C(F)(F)F)c3c2CCCC3)c1C#N 15.3%, Cc1cc(=O)n2[nH]c(-c3ccc(F)cc3)nc2n1 7.6%, COc1ccc(/C=N/NC(=O)c2nc(-c3ccccc3)n(-c3ccccc3)n2)cc1 17%, CC(C)(Cl)C1Cc2cc3ccc(=O)oc3cc2O1 (stereo not drawn) 6.2%, CN(C)CCC(=O)c1cccc(Br)c1 24%, Cc1ccc(NC(=O)c2ccc(Br)o2)cc1S(=O)(=O)N(C)C -19%, O=C(O)c1cc(-c2ccccc2)n[nH]1 -12%, COc1cccc(NC(=S)/C(=C(\[O-])c2ccc([N+](=O)[O-])cc2)[n+]2ccccc2)c1 -1.1%, CCCC(=O)NCCCc1nc2ccccc2n1C(C)C 2.7%, O=C(/C=C/c1ccccc1)Nc1cccc(C(=O)O)c1 8.9%, Cc1nc2ccccc2n1CC(=O)OCC(=O)NCc1ccccc1 -3%, Cc1ccc(O)c(/C=N/NC(=O)c2[nH]ncc2Br)c1 -11.3%, Cc1ccc(C(=O)c2c[nH]cc2-c2ccccc2)cc1 -1%, CCNC(=O)c1sc(=S)n(CC)c1N 6.5%, CCO/N=C(\C)c1c(O)c(CC)c(-c2ccccc2)n(-c2ccccc2)c1=O 9.9%, O=C(Cc1coc(-c2ccc(F)cc2)n1)N1CCOCC1 1%, CCC(C)CCCCNC1=NCCS1 (stereo not drawn) -16.3%, CN1Cc2sc(N)c(C#N)c2CC1(C)C -8.4%, CCOC(=O)C1CCN(CCC(=O)Nc2ccc(Cl)cc2)CC1 7.1%, CC(=O)c1cn(CCCCCCCn2cc(C(C)=O)c(=O)[nH]c2=O)c(=O)[nH]c1=O 1.5%, COc1cccc(NC(=O)c2ccc(-c3ccccc3[N+](=O)[O-])o2)c1 -13.3%, O=C(NC1CCCC1)c1sc(=S)n2c1[nH]c(=O)c1ccccc12 -4.7%, CCCNC(=O)c1ccccc1NC(=O)c1ccccc1SC 0.3%, CC(C)CCOc1ccc(C(=O)O)cc1 7.9%, COC(=O)c1ccc(C2C(Oc3ccccc3)C(=O)N2CCc2ccc(OC)c(OC)c2)cc1 (stereo not drawn) -2.9%, O=C1CC(c2ccc(O)cc2)Oc2cc(O)cc(O)c21 (stereo not drawn) 11.5%, O=C(CCc1cnccn1)NC1CCCc2c1cnn2-c1ccc(F)cc1F (stereo not drawn) 6.3%, C/C(=N\O)C(=O)NCCN1CCCCC1 1.5%, CC(C)N1CCC2(CC1)N=C(c1ccc3c(c1)OCO3)CC(c1cc(Cl)ccc1O)N2 (stereo not drawn) 23.4%, O=C(c1ccco1)N1CCN(c2nc(-c3ccc(F)cc3)cs2)CC1 5.4%, O=C(Nc1ccc(Cl)cc1)NC1CCCc2ccccc21 (stereo not drawn) 2.6%, Cc1sc(NC(=O)c2cc(-c3ccccc3)nc3ccccc23)c(C(N)=O)c1C 17%, CCOC(=O)c1ccc(N=c2scc(C)n2CC)cc1 -8.8%, CCCCN(C(=O)Cn1nnc2ccccc21)C(C(=O)NCc1ccco1)c1ccncc1 (stereo not drawn) -0.5%, CCN(CC)C(=S)SCC(=O)c1ccccc1 5.8%, Cc1nnc(SCC(=O)Nc2ccc3c(c2)OCCO3)n1N 11.3%, Cc1ccc(CN2CCN(/N=C/c3cccnc3)CC2)cc1 17.9%, CCN(CC)c1ccc2c(C)c(Cl)c(=O)oc2c1 -1.5%, O=C(c1cc2nc(-c3ccco3)cc(C(F)(F)F)n2n1)N1CCCCCC1 -12.3%, O=c1[nH]c(CSc2nnc(COc3ccccc3)n2-c2ccccc2)nc2ccccc12 -3.6%, Cc1nn(C)c(C)c1C1C(C#N)=C(N)OC2=C1C(=O)CC(C)(C)C2 (stereo not drawn) -1.4%

inhibition, active:
COc1ccccc1/C=N/Nc1cc(N(C)C)nc(N(C)C)n1 60.4%, CCOC(=O)c1sc(NC(=O)c2cc(-c3ccc(C)cc3)nc3ccccc23)c(C#N)c1C 67.7%, CC(C)N(CC#CCC(O)(c1ccccc1)C1CCCC1)CCO (stereo not drawn) 58.1%, CC1(C)CC(N2CCCC2)=CC(=[N+]2CCCCCC2)C1 62.8%, C=CCSc1nc2sc3c(c2c(=O)n1CC)CCc1ccccc1-3 71.8%, CNCc1ccccc1Sc1ccc(O)c(O)c1 74.9%, O=c1c(O[C@@H]2O[C@H](CO)[C@H](O)[C@H](O)[C@H]2O)c(-c2ccc(O)c(O)c2)oc2cc(O)cc(O)c12 61.3%
